Source: PubChem
This is a sample that favours compounds with a hit; in the whole collection about 19% have one here.
HT1080-NT tox – kills 2HG-producing HT-1080-NT fibrosarcoma cells. Potency, µM (titrated, usually from 46.1 µM), for inactives: at the top dose activity, negative = less viability, actives largely listed as cytotoxic. AID 686970. HT-1080-NT fibrosarcoma viability, CellTiter-Glo ATP luminescence, 48 h. 1.6% of 360,000 active;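 further: NT is the 2HG producing partner of a matched IDH1 knockdown line; potency means the concentration at half of the fitted maximal effect; 0% = DMSO-treated cells and -100% = media-only wells without cells; nearly all actives have a fitted effect of over 55% in size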
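HT-1080-NT fibrosarcoma cells (2HG-overproducing), 750 cells/well in RPMI with 5% FBS, dosed after 2 h and incubated 48 h at 37C. CellTiter-Glo luminescence normalized to DMSO and no-cell wells; concentration-response curves fitted and classed.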
IL1B secr inh – inflammasome signaling inhibition, IL-1 beta readout; activity change, % at 57.5 µM; THP-1 LPS/ATP IL-1B secretion, AlphaLISA, 16 h; active compounds read low; 4.7% of 360,000 active; in the data active means activity change below about -50%; inconclusive means mostly about -30% to -49%
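Secreted IL-1B measured by AlphaLISA bead assay after 16 h compound exposure of THP-1 cells; compounds (final up to 57.5 uM) added 1 h before LPS (250 ng/mL) and ATP (1.25 mM) stimulation; lower signal means less secretion.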
HT1080 IDH1KD tx – toxicity to HT-1080 IDH1 knockdown cells (counter line). AID 686971. Potency, µM (titrated, usually from 46.1 µM), for the others: at the top dose activity, negative = toxicity, usual class: cytotoxic. 2% of 360,000 active. HT-1080 IDH1 knockdown viability, ATP luminescence, 48 h;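 further: potency means the concentration at half of the fitted maximal effect; 0% = DMSO wells and -100% = cell-free medium wells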
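% activity derives from luminescence (CellTiter-Glo), normalised to DMSO and no-cell wells. HT-1080-IDH1KD cells, 750/well, had 48 h compound exposure at 37 °C.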
DT40 TDP1 CPT – DT40-hTDP1 cell growth loss with CPT; AID 686979; 12% of 420,000 active; Potency, µM (titrated, usually from 46.2 µM), for inactives: at the top dose activity change, negative = growth inhibition, actives largely listed as inhibitors; chicken DT40 Tdp1-/-;hTDP1 cells + 20 nM CPT, ATP luminescence, 48 h; further: potency means the concentration at half of the fitted maximal effect; nearly all actives have a fitted effect of over 55% in size
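Cell growth measured by CellTiter-Glo luminescence after a minimum 48 h, 37 C compound exposure with 20 nM CPT in Tdp1-knockout DT40 cells stably expressing hTDP1, seeded 400/well; qHTS titration format.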
DT40 TDP1 no CPT – qHTS for Inhibitors of human tyrosyl-DNA phosphodiesterase 1 (TDP1): qHTS in cells in absence of CPT; Potency, µM (doses to about 46.2 µM), without a hit: at the top dose activity change, negative = growth inhibition, most hits filed as inhibitors; DT40 Tdp1-/- hTDP1 cells, no CPT, ATP luminescence, 48 h; 15% of 420,000 active; further: potency means the concentration at half of the fitted maximal effect; nearly all actives have a fitted effect of over 55% in size
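Growth of hTDP1-complemented DT40 Tdp1-knockout cells is measured by ATP luminescence after at least 48 hr compound exposure at 37 °C, with DMSO substituting for the 20 nM CPT used in the parallel screen.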
Numbers without * were called inactive; ? = inconclusive; . = no result given; [ ] = dose if it differs, or a comment. Unless noted, the call rests on the fitted dose curve; in most records, active means well fitted curve in the direction sought with a large enough effect; inconclusive means small, poorly fitted or top-dose-only effect, or another doubt; inactive means no such curve, though single readings can be large; an effect the other way counts as inactive or inconclusive. Unless noted, on the % scale 0 is the no-effect control and ±100 the full control effect.

SMILES | HT1080-NT tox | IL1B secr inh | HT1080 IDH1KD tx | DT40 TDP1 CPT | DT40 TDP1 no CPT
COC(=O)c1ccc(-c2noc(CN(Cc3nccn3C)C(C)C)n2)cc1 | 5% | 20 | -5% | 13µM* | ?
CCC(C)(C)n1nnnc1C(c1ccccc1)N1CCc2ccccc2C1 (stereo unspecified) | 0% | 16 | 0% | ? | 23µM*
COc1ccc(C(CC(=O)Nc2ccc(F)cc2)c2ccccc2)cc1 (stereo unspecified) | ? | -20 | ? | ? | ?
COP(=O)(OC)c1ccc(NCc2cc(O)ccc2O)cc1 | -1% | 0 | 0% | 4.6µM* | 4.1µM*
CCn1c2ccccc2c2cc(/C=N/NC(=O)c3ccccc3)ccc21 | ? | ? | ? | 15µM* | 16µM*
COC(=O)C(Cc1ccc(O)cc1)NC(=O)Cn1cc(C)c(=O)[nH]c1=O (stereo unspecified) | -1% | 11 | -4% | -1% | -3%
Cc1ccc(Nc2nc3ccccc3c3nnc(C)n23)c(C)c1 | . | . | . | 12µM* | 8.2µM*
COC(=O)c1[nH]c2ccc(F)cc2c1NC(=O)Nc1ccc(OC)cc1 | -26% | 12 | ? | ? | 6.5µM*
CC1(c2cccc(Br)c2)NC(=O)N(CC(=O)Nc2ccc3c(c2)OCCO3)C1=O (stereo unspecified) | -7%[9.24 µM] | 16 | 4% | ? | ?
C=CCN1CCc2nc(N)sc2CC1 | 15% | -4 | 9% | -23% | -2%
COc1cc(C(=O)OCC(=O)NC2CCCC2)cc(OC)c1OC | 2% | 17 | -5% | 9% | -1%
O=C(O)c1ccc(N/N=C/c2cc3ccccc3nc2Cl)cc1 | 0% | 18 | -10% | -16% | ?
Cc1ccc(CNC(=O)c2cc3c(=O)n(C)c4ccccc4c3n2C)cc1 | 4% | -1 | 11% | ? | ?
CC(C)(C)OC(=O)N[C@H](C(=O)OC(C)(C)C)c1ccc2ccccc2c1 | -1% | 6 | 5% | 8.2µM* | -27%
CC1=C(C(=O)c2ccccc2)C(c2ccc(O)cc2)NC(=S)N1 (stereo unspecified) | -2% | -11 | 5% | -3% | 3%
CC(=O)Nc1ccc(C(=O)NCC2(N3CCCCC3)CCCCC2)cc1 | -4% | 11 | 1% | ? | -21%
CCOc1ccc(C2C(C(N)=O)=C(C)Nc3nc(-c4ccc(OC)cc4)nn32)cc1 (stereo unspecified) | . | . | . | -2% | -7%
O=C(CCC1N=C2c3ccccc3N=C(SCc3ccccc3F)N2C1=O)NC1CCCCC1 (stereo unspecified) | . | . | . | 18µM* | 18µM*
COc1ccc2c(c1)OC(C)(C)C(c1ccccc1)C2c1ccc(OCCN2CCCC2)cc1 (stereo unspecified) | . | . | . | 21µM* | 27µM*
CC(C)C(=O)Nc1cccc(C(=O)Nc2nnc(CC(C)(C)C)s2)c1 | . | . | . | -21% | ?
COc1ccccc1CC(=O)Nc1ccc([N+](=O)[O-])cc1O | ? | -63* | ? | -4% | -29%
C=CCn1c(C)cc(-c2csc(NC)n2)c1C | ? | -96* | -14% | ? | ?
CCOC(=O)c1noc2nc(C)n(CC(=O)Nc3cc(Cl)ccc3OC)c(=O)c12 | . | . | . | 22% | -16%
COc1ccc(-n2nc(C(=O)NCC(=O)N3CCN(Cc4ccccc4)CC3)c3ccccc3c2=O)cc1 | 4% | ? | 2% | 23µM* | ?
